# Values without a mark were called inactive. Records with an inconclusive call do not appear. A call without a number means that no potency is given here. Calls of active or inactive are those of the source. Unless noted, the call rests on the fitted dose curve; in most records, active means well fitted curve in the direction sought with a large enough effect; inconclusive means small, poorly fitted or top-dose-only effect, or another doubt; inactive means no such curve, though single readings can be large; an effect the other way counts as inactive or inconclusive.
# What was measured:
# [1] = biological target: Cytochrome P450 1A2 (Homo sapiens) (UniProt P05177); assay: p450-cyp1a2 (AID 410; calls by dose curve; further: potency means the concentration at half of the fitted maximal effect)
# How it was run: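 20nM CYP1A2 with 100uM Luciferin-ME (at Km) in 100mM KPO4; compound preincubated 10 min, NADPH regeneration added, 60 min at room temperature. Luciferin quantified by luminescence after detection reagent; normalized to 57 uM furafylline.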
# [2] = NFAT Signaling Pathway (AID 444; active means well fitted curve in either direction with a large enough effect, not every such curve was filed as active;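 further: carbachol stimulus at about its EC50 of 1 µM final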); details: Jurkat NFAT-bla M1, carbachol, beta-lactamase ratio, 5 h; at 17.2 µM (top of the series) unless noted
# How it was run: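 Jurkat cells with NFAT-driven β-lactamase reporter and co-expressed M1 receptor, stimulated with carbachol (final 1 uM, ~EC50), compound titration, 5 h at 37 °C. CCF4 loaded 1 h at RT; 460/530 nm ratio gave %activity and AC50.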
# [3] = biological target: Glucocorticoid receptor (Homo sapiens) (UniProt P04150); assay: GR-GFP Redistribution (AID 450;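 active means compounds whose dose series gives a full or clear partial fitted curve of increased nuclear translocation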; further: potency means the concentration at half of the fitted maximal effect); details: U2OS GR-GFP nuclear translocation, laser cytometry, 2 h
# [4] = biological target: Glucocorticoid receptor (Homo sapiens) (UniProt P04150); assay: GR-EFC Redistribution (AID 451; calls by dose curve; further: potency means the concentration at half of the fitted maximal effect); details: CHO-K1 GR-EFC translocation, beta-gal luminescence, 2 h
# How it was run: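 CHO-K1 cells expressing nuclear EA and GR-ED fragments of b-gal; compounds titrated up to 46 uM final, 2 h at 37 C. GR nuclear translocation read as complemented b-gal luminescence after 1 h RT detection.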
# [5] = biological target: Mitogen-activated protein kinase 10 (Mus musculus) (UniProt Q61831); assay: JNK3 AlphaScreen Assay (AID 530; active means well fitted curve in either direction with a large enough effect, not every such curve was filed as active;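 further: kinase came from lysate of stimulated human HepG2 cells; signal reports phosphorylation of biotinylated GST-cJun 1-79 at Ser73 with 10 µM ATP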)
# How it was run: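 Pre-activated (IL-1β/TNFα) JNK3 in HepG2 lysates phosphorylates biotin-GST-cJun(1-79), 10 uM ATP; anti-phospho-cJun(Ser73) AlphaScreen read at room temperature, pH 7.6 Tris buffer. Compounds pre-incubated 15 min as titrations.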
# [6] = biological target: 3',5'-cyclic-AMP phosphodiesterase 4B (Homo sapiens) (UniProt Q07343); assay: qHTS Assay for Inhibitors of PDE-IV (AID 607; active means well fitted activation curve with a large enough effect in the main read-out, with a control signal flat, not every such curve was filed as active)
# How it was run: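 Cell-based read-out of cAMP via a modified cyclic nucleotide-gated channel and membrane potential dye (535/590 nm) in HEK293 cells expressing PDE4 endogenously. Compounds tested up to 22.9 uM final; 100 uM RO 20-1724 reference.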
# [7] = biological target: Cytochrome P450 3A4 (Homo sapiens) (UniProt P08684); assay: qHTS Assay for Inhibitors and Substrates of Cytochrome P450 3A4 (AID 884); further: nearly all actives have a fitted effect of over 50% in size; further: potency means the concentration at half of the fitted maximal effect
# How it was run: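 20 nM human CYP3A4 with 25 uM Luciferin-PPXE (at KM) in 200 mM KPO4, preincubated 10 min with compound; NADPH regeneration started a 60 min RT reaction. Luciferin detected by luminescence, normalized to 57 uM ketoconazole as full inhibition.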
# [8] = biological target: Cytochrome P450 3A4 (Homo sapiens) (UniProt P08684); assay: qHTS Assay for Activators of Cytochrome P450 3A4 (AID 885); further: nearly all actives have a fitted effect of over 65% in size
# How it was run: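 Signal was normalized against complete inhibition by 57 uM ketoconazole. The reaction used 20nM CYP3A4 with 25uM Luciferin-PPXE, 10-min compound preincubation and a 60-min NADPH-supported step at RT.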
# [9] = biological target: Ubiquitin carboxyl-terminal hydrolase 1 (Homo sapiens) (UniProt O94782); assay: Inhibitors of USP1/UAF1: Pilot qHTS (AID 504865); further: nearly all actives have a fitted effect of over 35% in size; further: potency means the concentration at half of the fitted maximal effect;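 on activity change, negative = inhibition: rhodamine fluorescence freed from ubiquitin-rhodamine substrate followed over time; top concentration of the series differs between compounds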
# How it was run: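 USP1/UAF1 complex (1nM) preincubated with compound 15 min at room temperature, then Ub-Rho substrate (150nM final) added. Fluorescence read kinetically at 480/540 nm, 6 reads every 60 seconds. Buffer: 50mM HEPES pH 7.8, 0.5mM EDTA, 0.1 mg/ml BSA, 1mM TCEP, 0.01% Tween-20.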
# [10] = biological target: Cytochrome P450 2C9 (Homo sapiens) (UniProt P11712); assay: qHTS Assay for Inhibitors and Substrates of Cytochrome P450 2C9 (AID 883); further: nearly all actives have a fitted effect of over 60% in size
# How it was run: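 10nM CYP2C9 + 100uM Luciferin-H (=KM), 25mM KPO4; cpd 10 min 37C; NADPH regen, 60 min 37C; stop/detect with P450 Glo-Buffer 20 min; luminescence. Norm. to 57uM sulphaphenazole as full inhibition.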
# [11] = AP1 Signaling Pathway (AID 357; active means well fitted curve in either direction with a large enough effect, not every such curve was filed as active;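 further: ME-180 reporter cells stimulated with EGF at its EC50 level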); details: ME-180 AP-1-bla reporter, EGF-induced, beta-lactamase ratio, 5 h; at 17.2 µM (top of the series) unless noted
# How it was run: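 A ratiometric CCF4 readout (405 nm excitation; 460 and 530 nm emission) quantified AP-1-driven beta-lactamase in ME-180 cells after 5 h with compound and EC50 EGF; AC50 values were derived for activators and inhibitors.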
# [12] = Stat Signaling Pathway (AID 446; active means well fitted curve in either direction with a large enough effect, not every such curve was filed as active;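 further: ME-180 cervical cancer cells given 40 pM IL-6 alongside compound; SIE-controlled beta-lactamase reporter measured as 460/530 nm FRET emission ratio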)
# How it was run: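 Reporter line: ME-180 cervical carcinoma, SIE-beta-lactamase. Treatment: compound with 40 pM IL-6, 5 hrs, 37 C, in low-serum OPTI-MEM with 10 mM HEPES pH 7.3. Detection: 460/530 nm fluorescence.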
# [13] = biological target: Cytochrome P450 2D6 (Homo sapiens) (UniProt P10635); assay: qHTS Assay for Inhibitors and Substrates of Cytochrome P450 2D6 (AID 891); further: potency means the concentration at half of the fitted maximal effect; nearly all actives have a fitted effect of over 60% in size
# How it was run: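 Human CYP2D6 (5 nM) with 30 uM Luciferin-ME EGE (at Km) in 100 mM KPO4, compound preincubated 10 min, then NADPH regeneration system for 60 min at room temperature. Luciferin read by luminescence; normalized to 1.43 uM quinidine.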
# [14] = biological target: Cytochrome P450 2C19 (Homo sapiens) (UniProt P33261); assay: qHTS Assay for Inhibitors and Substrates of Cytochrome P450 2C19 (AID 899); further: nearly all actives have a fitted effect of over 60% in size; further: potency means the concentration at half of the fitted maximal effect
# How it was run: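 Luminescent read-out of luciferin formed from Luciferin-H EGE (10uM, equal to KM). Enzyme 5nM in 50mM KPO4; compound added, 10 min at 37C, then NADPH regenerating system for 60 min at 37C. Full inhibition defined by 57uM ketoconazole.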
# [15] = biological target: DNA dC->dU-editing enzyme APOBEC-3G (Homo sapiens) (UniProt Q9HC16); assay: qHTS for inhibitors of Vif-A3G interactions: Validation (AID 588379)
# How it was run: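 HeLa cells stably expressing Vif and A3G-eYFP, 700 cells/well, incubated overnight at 37 deg C, then exposed to compound overnight at 37 deg C. Inhibition of Vif-mediated degradation read as increased yellow fluorescence (Ex 488/Em 500-530) by laser-scanning cytometry.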
# [16] = biological target: Guanine nucleotide-binding protein G(i) subunit alpha-1 (Homo sapiens) (UniProt P63096); assay: qHTS Assay for Inhibitors of RGS12 GoLoco Motif Activity (Green Fluorophore) (AID 879);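 further: negative values mean loss of peptide binding seen as reduced polarization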
# How it was run: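 Fluorescence polarization assay: 50 nM Gαi1 with 10 nM FITC-labeled RGS12 GoLoco peptide in 10 mM Tris pH 7.5, 150 mM NaCl, 0.1 mM GDP, 0.05% NP40, 10 min at room temperature with compound.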
# [17] = biological target: Muscarinic acetylcholine receptor M1 (Rattus norvegicus) (UniProt P08482); assay: qHTS Assay for Antagonists of Acetylcholine Muscarinic M1 Receptor: Kinetic Measurement of Intracellular Calcium Response (AID 943); further: nearly all actives have a fitted effect of over 75% in size
# How it was run: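 CHO cells expressing rat M1 receptor, Fluo-4 loaded, preincubated 10 min with compound, then stimulated with EC80 carbachol (100 nM final). Kinetic calcium fluorescence over 4 min; response taken as peak over basal signal.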
# [18] = biological target: Pyruvate kinase (Leishmania mexicana) (UniProt Q27686); assay: qHTS Validation Assay for Inhibitors of Leishmania Mexicana Pyruvate Kinase (AID 945)
# How it was run: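 Substrate mix (0.5 mM PEP, 0.1 mM ADP, 7 mM MgCl2, 50 mM KCl, pH 7.2 imidazole) received compound by pin tool, then 0.2 nM LmPYK E451W. After 1 h at room temperature, PKLight was added and luminescence measured.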
# [19] = biological target: Alpha-galactosidase (Coffea arabica) (UniProt Q42656); assay: Counterscreen for Glucocerebrosidase Inhibitors: qHTS Assay for Coffee Bean alpha-Galactosidase at pH 4.5 (AID 957)
# How it was run: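 Coffee bean enzyme (2 nM) with 80 uM 4-methylumbelliferyl alpha-D-galactopyranoside in 50 mM citric acid, 0.005% Tween-20, pH 4.5, 20 min at room temperature; compounds 0.7 nM–77 uM. Stopped at pH 10, fluorescence 365/440 nm; AC50 from Hill fits.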
# [20] = biological target: Pyruvate kinase PKM (Homo sapiens) (UniProt P14618); assay: qHTS Assay for Inhibitors of Human Muscle Pyruvate Kinase (AID 958)
# How it was run: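 PKM2, human, >95% pure, 0.1 nM; PEP 0.5 mM (Km), ADP 0.1 mM; 50 mM imidazole pH 7.2, 50 mM KCl, 0.01% Tween 20, 0.05% BSA; 1 h RT; luciferase luminescence readout.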
# [21] = biological target: Alpha-galactosidase A (Homo sapiens) (UniProt P06280); assay: Counterscreen for Glucocerebrosidase Inhibitors: qHTS Assay for Human alpha-Galactosidase at pH 4.5 (AID 992)
# How it was run: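 Quantitative HTS: compounds tested from 0.7 nM up to 77 uM against 2 nM enzyme with 80 uM 4-MU alpha-D-galactopyranoside. The 20 min room-temperature reaction is stopped with 1M NaOH/1M glycine, pH 10.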
# [22] = biological target: alpha-glucosidase (Oryza sativa, rice) (UniProt Q653V4); assay: Counterscreen for Glucocerebrosidase Inhibitors: qHTS Assay for Rice alpha-Glucosidase at pH 5.0 (AID 997)
# How it was run: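 Rice alpha-glucosidase (4 nM final) with 400 uM 4-methylumbelliferyl-alpha-D-glucopyranoside in citrate buffer pH 5.0, 20 min at room temperature, stopped at pH 10; fluorescence 365/440 nm, compounds 0.7 nM–77 uM, AC50 from Hill fits.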
# [23] = biological target: Alpha-galactosidase (Coffea arabica) (UniProt Q42656); assay: Counterscreen for Glucocerebrosidase Inhibitors: qHTS Assay for Coffee Bean alpha-Galactosidase at pH 5.9 (AID 998)
# How it was run: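 Green coffee bean enzyme (2 nM) with 4-methylumbelliferyl alpha-D-galactopyranoside (80 uM) in 50 mM citric acid, 0.005% Tween-20, pH 5.9, 20 min at room temperature; compounds 0.7 nM–77 uM. Stopped at pH 10, fluorescence Ex365/Em440; Hill-fit AC50.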
# [24] = biological target: Pyruvate kinase PKM (Homo sapiens) (UniProt P14618); assay: qHTS Assay for Activators of Human Muscle Pyruvate Kinase (AID 954; active means well fitted curve in the direction sought with a large enough effect, not every such curve was filed as active)
# How it was run: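 Human PKM2 activity is measured as ATP generation, detected by luciferase-coupled luminescence. The enzyme (0.1 nM) acts on 0.5 mM PEP and 0.1 mM ADP for 1 h at ambient temperature; data are normalized to uninhibited and full-inhibition wells.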
# Alpha-galactosidase (Coffea arabica), sequence (Q42656 whole entry, looked up): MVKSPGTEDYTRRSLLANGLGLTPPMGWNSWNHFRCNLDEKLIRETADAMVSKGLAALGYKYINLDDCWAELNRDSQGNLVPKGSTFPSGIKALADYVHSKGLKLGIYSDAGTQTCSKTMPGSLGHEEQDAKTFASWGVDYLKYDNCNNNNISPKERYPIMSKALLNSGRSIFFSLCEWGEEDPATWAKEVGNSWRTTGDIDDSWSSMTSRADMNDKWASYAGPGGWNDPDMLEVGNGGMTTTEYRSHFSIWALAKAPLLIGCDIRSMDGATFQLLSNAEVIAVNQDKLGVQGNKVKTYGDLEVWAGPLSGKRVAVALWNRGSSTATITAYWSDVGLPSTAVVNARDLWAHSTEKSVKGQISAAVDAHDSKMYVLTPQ
# Glucocorticoid receptor (Homo sapiens), sequence (P04150 whole entry, looked up, the tested form may be a part): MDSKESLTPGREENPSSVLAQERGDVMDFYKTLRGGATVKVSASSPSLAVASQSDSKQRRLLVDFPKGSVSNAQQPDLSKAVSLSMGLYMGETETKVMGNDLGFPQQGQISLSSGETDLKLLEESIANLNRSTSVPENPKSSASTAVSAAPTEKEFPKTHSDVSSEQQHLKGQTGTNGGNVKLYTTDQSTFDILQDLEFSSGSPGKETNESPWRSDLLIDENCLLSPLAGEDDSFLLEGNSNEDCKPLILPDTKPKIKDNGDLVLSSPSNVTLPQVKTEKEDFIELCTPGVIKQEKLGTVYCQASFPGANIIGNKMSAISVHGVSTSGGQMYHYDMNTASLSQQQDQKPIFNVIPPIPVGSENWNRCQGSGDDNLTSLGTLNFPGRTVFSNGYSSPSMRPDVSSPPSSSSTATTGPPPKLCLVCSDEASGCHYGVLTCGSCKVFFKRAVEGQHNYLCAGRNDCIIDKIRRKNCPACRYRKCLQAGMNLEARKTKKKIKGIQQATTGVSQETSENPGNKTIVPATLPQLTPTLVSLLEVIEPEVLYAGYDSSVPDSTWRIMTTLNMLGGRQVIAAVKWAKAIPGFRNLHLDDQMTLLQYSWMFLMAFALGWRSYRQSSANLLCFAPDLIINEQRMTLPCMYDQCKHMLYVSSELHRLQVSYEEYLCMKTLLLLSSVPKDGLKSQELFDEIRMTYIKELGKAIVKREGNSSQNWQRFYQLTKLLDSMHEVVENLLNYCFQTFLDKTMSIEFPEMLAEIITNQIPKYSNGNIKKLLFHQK
# Cytochrome P450 1A2 (Homo sapiens), sequence (P05177 whole entry, looked up): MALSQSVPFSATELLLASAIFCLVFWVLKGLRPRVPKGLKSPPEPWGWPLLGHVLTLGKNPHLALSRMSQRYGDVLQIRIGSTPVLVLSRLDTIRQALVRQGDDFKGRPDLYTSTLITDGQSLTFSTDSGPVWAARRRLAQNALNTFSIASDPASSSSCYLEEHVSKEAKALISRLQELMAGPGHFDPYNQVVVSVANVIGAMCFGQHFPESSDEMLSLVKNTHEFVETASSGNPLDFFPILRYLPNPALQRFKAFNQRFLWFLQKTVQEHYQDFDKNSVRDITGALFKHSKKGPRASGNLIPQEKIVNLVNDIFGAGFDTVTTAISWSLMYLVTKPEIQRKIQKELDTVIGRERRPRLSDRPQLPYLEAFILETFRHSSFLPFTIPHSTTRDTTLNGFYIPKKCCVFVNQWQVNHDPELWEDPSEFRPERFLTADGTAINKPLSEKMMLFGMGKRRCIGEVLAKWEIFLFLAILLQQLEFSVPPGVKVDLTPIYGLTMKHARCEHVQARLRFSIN
# Cytochrome P450 3A4 (Homo sapiens), sequence (P08684 whole entry, looked up): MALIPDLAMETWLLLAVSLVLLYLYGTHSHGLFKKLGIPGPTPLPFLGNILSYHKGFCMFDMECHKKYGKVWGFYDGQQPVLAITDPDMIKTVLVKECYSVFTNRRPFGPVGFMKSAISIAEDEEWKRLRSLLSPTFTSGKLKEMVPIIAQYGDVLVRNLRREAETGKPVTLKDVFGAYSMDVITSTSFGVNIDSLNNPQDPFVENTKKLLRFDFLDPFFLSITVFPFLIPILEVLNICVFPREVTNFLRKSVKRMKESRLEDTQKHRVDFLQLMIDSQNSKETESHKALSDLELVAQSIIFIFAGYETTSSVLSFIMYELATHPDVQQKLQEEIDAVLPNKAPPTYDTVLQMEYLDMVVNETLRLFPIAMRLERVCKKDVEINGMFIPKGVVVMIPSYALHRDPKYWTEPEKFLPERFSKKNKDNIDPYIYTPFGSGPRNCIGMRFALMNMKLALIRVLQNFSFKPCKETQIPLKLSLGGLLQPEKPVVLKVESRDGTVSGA
# 3',5'-cyclic-AMP phosphodiesterase 4B (Homo sapiens), sequence (Q07343 whole entry, looked up): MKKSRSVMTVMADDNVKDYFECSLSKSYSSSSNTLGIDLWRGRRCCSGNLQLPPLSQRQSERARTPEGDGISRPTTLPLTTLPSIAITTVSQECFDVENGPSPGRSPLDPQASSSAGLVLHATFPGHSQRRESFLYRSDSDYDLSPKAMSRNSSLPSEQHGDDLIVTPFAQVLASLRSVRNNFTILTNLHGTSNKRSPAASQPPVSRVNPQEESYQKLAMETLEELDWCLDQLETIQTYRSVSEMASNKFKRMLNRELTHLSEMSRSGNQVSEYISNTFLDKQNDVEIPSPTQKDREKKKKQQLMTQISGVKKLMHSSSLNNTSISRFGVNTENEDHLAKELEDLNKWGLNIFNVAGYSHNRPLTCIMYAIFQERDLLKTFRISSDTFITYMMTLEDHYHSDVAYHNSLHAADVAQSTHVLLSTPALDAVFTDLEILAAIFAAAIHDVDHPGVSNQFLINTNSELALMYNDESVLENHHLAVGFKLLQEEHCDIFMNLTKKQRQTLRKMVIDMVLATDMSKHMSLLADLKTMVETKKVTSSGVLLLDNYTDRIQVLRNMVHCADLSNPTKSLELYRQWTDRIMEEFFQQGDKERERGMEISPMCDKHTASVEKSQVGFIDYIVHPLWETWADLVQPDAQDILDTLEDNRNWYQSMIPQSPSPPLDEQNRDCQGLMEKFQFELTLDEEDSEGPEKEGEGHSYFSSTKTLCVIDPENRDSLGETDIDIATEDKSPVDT
# Alpha-galactosidase A (Homo sapiens), sequence (P06280 whole entry, looked up): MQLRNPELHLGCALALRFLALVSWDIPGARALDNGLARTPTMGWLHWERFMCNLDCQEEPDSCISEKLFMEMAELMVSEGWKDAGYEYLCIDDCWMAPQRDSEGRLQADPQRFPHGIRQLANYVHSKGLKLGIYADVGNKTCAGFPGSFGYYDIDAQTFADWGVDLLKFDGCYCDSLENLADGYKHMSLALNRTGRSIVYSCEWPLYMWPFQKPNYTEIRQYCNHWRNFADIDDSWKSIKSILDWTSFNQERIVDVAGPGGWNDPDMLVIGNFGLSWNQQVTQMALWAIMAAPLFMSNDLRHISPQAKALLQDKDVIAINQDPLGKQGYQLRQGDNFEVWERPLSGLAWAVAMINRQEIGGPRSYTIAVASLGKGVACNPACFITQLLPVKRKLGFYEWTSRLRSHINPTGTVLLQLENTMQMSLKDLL
# Pyruvate kinase (Leishmania mexicana), sequence (Q27686 2-499 E452W): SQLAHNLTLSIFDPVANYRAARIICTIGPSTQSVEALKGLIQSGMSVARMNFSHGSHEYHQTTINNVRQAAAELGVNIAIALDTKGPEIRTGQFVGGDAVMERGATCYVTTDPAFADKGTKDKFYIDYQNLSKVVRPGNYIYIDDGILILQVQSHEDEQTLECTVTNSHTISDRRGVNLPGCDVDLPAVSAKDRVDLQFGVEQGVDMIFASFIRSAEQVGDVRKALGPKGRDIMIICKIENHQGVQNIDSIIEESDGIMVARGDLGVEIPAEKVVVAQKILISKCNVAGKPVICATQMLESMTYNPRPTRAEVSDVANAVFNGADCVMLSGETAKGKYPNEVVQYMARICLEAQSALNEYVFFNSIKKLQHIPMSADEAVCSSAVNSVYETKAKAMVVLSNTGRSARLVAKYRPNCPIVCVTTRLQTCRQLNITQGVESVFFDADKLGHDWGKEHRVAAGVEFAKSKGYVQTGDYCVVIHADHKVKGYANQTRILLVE
# Ubiquitin carboxyl-terminal hydrolase 1 (Homo sapiens), sequence (O94782 whole entry, looked up): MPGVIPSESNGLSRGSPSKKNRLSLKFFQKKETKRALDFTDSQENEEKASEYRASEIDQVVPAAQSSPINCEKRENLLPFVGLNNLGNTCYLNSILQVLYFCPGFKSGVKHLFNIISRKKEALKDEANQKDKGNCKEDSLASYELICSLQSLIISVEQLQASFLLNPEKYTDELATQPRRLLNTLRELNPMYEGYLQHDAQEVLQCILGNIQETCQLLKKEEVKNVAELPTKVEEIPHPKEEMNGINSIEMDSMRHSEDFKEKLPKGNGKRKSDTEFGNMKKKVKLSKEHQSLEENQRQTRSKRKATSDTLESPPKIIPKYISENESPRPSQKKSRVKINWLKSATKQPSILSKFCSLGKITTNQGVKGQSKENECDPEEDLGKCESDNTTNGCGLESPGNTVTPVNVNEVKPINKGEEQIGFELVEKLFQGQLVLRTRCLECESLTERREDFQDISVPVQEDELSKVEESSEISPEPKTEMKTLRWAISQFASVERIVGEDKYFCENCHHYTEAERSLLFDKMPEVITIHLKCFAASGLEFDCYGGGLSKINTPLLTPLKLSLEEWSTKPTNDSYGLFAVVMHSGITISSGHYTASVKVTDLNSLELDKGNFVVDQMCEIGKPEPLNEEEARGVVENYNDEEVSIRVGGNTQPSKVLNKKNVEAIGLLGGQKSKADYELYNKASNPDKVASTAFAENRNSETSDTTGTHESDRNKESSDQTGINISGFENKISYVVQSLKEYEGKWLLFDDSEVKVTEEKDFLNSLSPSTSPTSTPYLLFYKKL
# DNA dC->dU-editing enzyme APOBEC-3G (Homo sapiens), sequence (Q9HC16 whole entry, looked up): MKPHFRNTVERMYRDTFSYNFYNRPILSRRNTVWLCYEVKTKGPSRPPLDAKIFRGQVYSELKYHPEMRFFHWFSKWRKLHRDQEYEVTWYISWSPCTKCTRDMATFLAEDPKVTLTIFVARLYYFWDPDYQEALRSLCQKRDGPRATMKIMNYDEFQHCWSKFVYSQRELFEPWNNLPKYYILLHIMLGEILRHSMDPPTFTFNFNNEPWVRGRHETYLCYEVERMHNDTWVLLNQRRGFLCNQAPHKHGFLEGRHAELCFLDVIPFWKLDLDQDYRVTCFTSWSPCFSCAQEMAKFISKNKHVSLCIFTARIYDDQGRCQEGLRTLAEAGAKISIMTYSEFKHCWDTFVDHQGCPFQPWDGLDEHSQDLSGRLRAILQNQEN
compound,measurement,setting,value
CCCCCC[C@H]1C(=O)O[C@H](C)[C@H](NC(=O)c2cccc(NC=O)c2O)C(=O)O[C@@H](C)[C@H]1OC(=O)CC(C)C,Potency,[1],inactive
same,"activity change, negative = inhibition",[2],-34.3%
same,Potency,[3],> 20.6 µM
same,Potency,[4],> 20.6 µM
same,outcome,[5],inactive
same,outcome,[6],inactive
same,Potency,[7],5.01 µM (active)
same,Potency,[8],inactive
same,Potency,[9],28.2 µM (active)
O=c1cccc2n1C[C@@H]1C[C@H]2CN2CCCC[C@H]12,Potency,[1],1.26 µM (active)
same,Potency,[3],> 46 µM
same,Potency,[4],> 46 µM
same,outcome,[5],inactive
same,outcome,[6],inactive
same,Potency,[10],inactive
O=c1[nH]c(=O)n(CCc2ccccc2)c(O)c1C=NCCN1CCNCC1,"activity change, negative = inhibition",[11],17.3%
same,outcome,[12],inactive
same,Potency,[3],> 20.6 µM
C[C@@H](Cc1cccc(C(F)(F)F)c1)NCCCc1ccccc1,Potency,[1],3.98 µM (active)
same,Potency,[3],> 46 µM
same,Potency,[4],> 46 µM
same,outcome,[5],inactive
same,Potency,[7],5.01 µM (active)
same,Potency,[8],inactive
same,Potency,[13],0.0126 µM (active)
same,Potency,[14],1.26 µM (active)
same,Potency,[9],inactive
same,outcome,[15],inactive
C=C[C@@H]1CN2CC[C@@H]1C[C@H]2[C@H](O)c1ccnc2ccccc12,Potency,[1],inactive
same,Potency,[3],> 46 µM
same,Potency,[4],> 46 µM
same,outcome,[5],inactive
same,outcome,[6],inactive
same,Potency,[10],inactive
same,Potency,[14],inactive
CCOC(C(=O)OCC(O)CN(CC)CC)(c1ccccc1)c1ccccc1 (stereo not given),"activity change, negative = inhibition",[11],4.62%
same,outcome,[12],inactive
same,Potency,[3],> 20.6 µM
COc1cc2c(cc1O)-c1c(O)c(OC)cc3c1[C@H](C2)N(C)CC3,Potency,[1],3.16 µM (active)
same,Potency,[3],> 46 µM
same,Potency,[4],> 46 µM
same,outcome,[5],inactive
same,Potency,[8],inactive
same,outcome,[15],inactive
C[C@]12Cc3cn4c(nc3C=C1CC[C@H]1[C@@H]2CC[C@@]2(C)[C@H]1CC[C@@]2(O)C#N)nc1ccccc14,Potency,[1],15.8 µM (active)
same,Potency,[3],> 46 µM
same,Potency,[4],> 46 µM
same,outcome,[5],inactive
same,outcome,[6],inactive
same,Potency,[16],inactive
same,Potency,[7],inactive
same,Potency,[17],inactive
same,Potency,[18],inactive
same,outcome,[19],inactive
same,Potency,[20],inactive
same,outcome,[21],inactive
same,outcome,[22],inactive
same,outcome,[23],inactive
C[C@@H]1O[C@@H](O[C@H]2C[C@@H](O)[C@]3(CO)[C@@H]4[C@@H](O)C[C@]5(C)[C@H]([C@@H]6COC(=O)C6)CC[C@@]5(O)[C@H]4CC[C@@]3(O)C2)[C@H](O)[C@H](O)[C@@H]1O,Potency,[1],inactive
same,outcome,[12],inactive
same,Potency,[3],> 46 µM
same,Potency,[4],> 46 µM
same,outcome,[6],inactive
same,Potency,[16],inactive
same,Potency,[18],inactive
same,outcome,[24],inactive
same,outcome,[19],inactive
same,outcome,[21],inactive
same,outcome,[22],inactive
same,outcome,[23],inactive
